Screening data from PubChem.
Tat transport = E. coli Tat transport inhibition; E. coli MC4100 TorA-mCherry Tat export, fluorescence; inhibition, % at 10 µM; 340,000 tested, 0.036% active;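 active means mean replicate inhibition at least 50% and at least half of replicates individually reaching 50%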;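 further: exported cargo escapes ClpAP degradation while cytoplasmic cargo is degraded and loses fluorescence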
E coli growth-1 = reduces bacterial viability in AddAB counter-screen | E. coli V3065 growth, OD600 absorbance, 18 h | inhibition, % at 11.9 µM | 330,000 tested, 0.27% active | AID 449728;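 active means inhibition above the campaign's mean inhibition across all tested compounds plus 3 SD, cut at about 9.9% in these data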;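 further: uninfected addAB+ strain grown without phage in ampicillin broth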
E coli growth-2 = blocks Escherichia coli growth | OD600, 23 h; active compounds read low | AID 1053175 | 330,000 tested, 0.21% active | OD600 absorbance (test concentration not listed);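 active means OD600 absorbance below the run mean of sample wells minus 3.6 SD, in any replicate, cut at about 0.56 in these data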
AddAB inh = less growth of phage-infected E. coli with AddAB | E. coli expressing H. pylori AddAB, absorbance growth | 330,000 tested, 0.29% active | inhibition, % at 11.9 µM | AID 435030; in the data active means inhibition above about 12%
phage Ecoli inh = E. coli growth loss with phage present. AID 651602. growth absorbance. 360,000 tested, 0.26% active. inhibition, % at 11.9 µM; in the data active means inhibition above about 11%
Large screens that a line does not name were inactive. An excerpt weighted towards active compounds, which were near 0.5% of everything screened.

CCOc1ccc(N(CC(=O)Nc2ccc(C)cc2)S(=O)(=O)c2c(C)noc2C)cc1	phage Ecoli inh 18
CC(C)(C)c1nnc(NN=Cc2ccccc2O)n(N)c1=O	none (no result: Tat transport, E coli growth-1, AddAB inh, phage Ecoli inh)
Cn1nnnc1SCC1=C(C(=O)O)N2C(=O)[C@@H](NC(=O)[C@H](O)c3ccccc3)[C@H]2SC1	none (no result: E coli growth-2, phage Ecoli inh)
C/C(=N\Nc1ncnc2sc(C)c(C)c12)c1ccccn1	E coli growth-1 14.3 (no result: E coli growth-2)
c1ccc(N2CCN(c3nc(NCc4ccco4)c4ccccc4n3)CC2)cc1	none
C=C1c2cccc(O)c2C(=O)C2C(=O)[C@]3(O)C(=O)C(C(N)=O)C(=O)C(N(C)C)C3C(O)C12 (stereo partly drawn)	E coli growth-2 0.067 (no result: Tat transport, E coli growth-1, AddAB inh, phage Ecoli inh)
O=C1CCCC(=NNC(=O)c2cc3ccccc3cc2O)C1	none (no result: phage Ecoli inh)
CN(C)S(=O)(=O)c1cccc(NC(=S)N/N=C/c2ccc(O)c(O)c2O)c1	phage Ecoli inh 11 (no result: E coli growth-1, E coli growth-2, AddAB inh)
O=C(NCc1ccccc1)c1cc(S(=O)(=O)N2CCCCC2)ccc1N1CCOCC1	E coli growth-2 0.44
O=C(NCc1nc2ccccc2[nH]1)c1cccc(S(=O)(=O)N2CCCC2)c1	E coli growth-1 10
Clc1ccc(-c2cn(-c3ccccc3)c3[n+]2CCS3)cc1	none
CN(C)CCOc1ccc(-c2c(-c3ccccc3)sc3ccccc23)cc1	E coli growth-2 0.34
COc1ccc(C=NN2CCOCC2)cc1O	E coli growth-2 0.55 (no result: Tat transport, E coli growth-1, AddAB inh, phage Ecoli inh)
COc1ccc2c3c(cccc13)C(=O)N(O)C2=O	E coli growth-2 0.38
Cc1ccc(CN2CC(N3CCCCC3)CS2(=O)=O)cc1 (stereo not drawn)	none (no result: Tat transport, E coli growth-1, E coli growth-2, AddAB inh)
CC(C(=O)NC1C(=O)N2C(C(=O)O)=C(CSc3nnnn3C)CSC12)n1cc(Br)cn1 (stereo not drawn)	E coli growth-2 0.51
O=S(=O)(Nc1cccc(S(=O)(=O)N2CCCC2)c1)c1ccc(F)cc1	none (no result: E coli growth-1, AddAB inh)
Nc1nc(Nc2ccc(Cl)cc2)nc2ccccc12	E coli growth-2 0.352
CCOc1ccc(S(=O)(=O)Nc2cccc(C(=O)NCCCN3CCCC3=O)c2)cc1	none
Cc1no[n+]([O-])c1COc1ccccc1C=Nn1nnnc1N	none (no result: Tat transport, E coli growth-1, AddAB inh, phage Ecoli inh)
CCCCCCCCN1C(=O)[C@H](CC(=O)NCC23CC4CC(CC(C4)C2)C3)C[C@@]2(C(=O)OCC)CCCC=C12	none (no result: Tat transport, E coli growth-1, E coli growth-2, AddAB inh)
Cc1nnc(NS(=O)(=O)c2ccc(F)cc2)s1	none (no result: E coli growth-1, E coli growth-2, AddAB inh)
Nc1nc(Nc2ccccc2)nc2ccccc12	E coli growth-2 0.53
O=[N+]([O-])c1ccc(C=Nn2c(CO)nc3ccccc32)s1	none (no result: Tat transport, E coli growth-1, AddAB inh, phage Ecoli inh)
COc1ccc(CN2CCN(C(=O)c3c(-c4ccccc4)noc3C)CC2)cc1F	none
COc1ccccc1NC(=O)N1CCCC1C(=O)NCc1ccccc1 (stereo not drawn)	none
CC(C)C[C@@H](CSc1ccccc1)N1CCN(C)CCC1=O	none (no result: E coli growth-2)
COCCN=c1scc(-c2ccco2)n1/N=C/c1ccc(O)c(O)c1O	none (no result: E coli growth-2)
Cc1ccc(NC(=O)Nc2ccno2)cc1	E coli growth-2 0.45 (no result: Tat transport)
CC1CC1C(=O)Nc1nc(-c2ccc(Cl)s2)cs1 (stereo not drawn)	none
CNc1nc(NCc2ccccc2)c2ccccc2n1	E coli growth-2 0.48
O=C(/C=C/c1ccccc1)NC(=S)NNC(=O)c1cnccn1	E coli growth-1 11 (no result: E coli growth-2)
CCN(CC)S(=O)(=O)c1ccc(N2CCOCC2)c(NC(=O)C2CCCC2)c1	none
O=C(CCN1CCOCC1)NNC(=S)NC(=O)c1ccccc1	E coli growth-2 0.53
COc1cc2c(cc1OC)CN(C(=S)Nc1ccccc1Cl)CC2	E coli growth-2 0.431
Cc1cccc(N2CC(c3nc4ccccc4[nH]3)CC2=O)c1 (stereo not drawn)	none
CC(=O)NC(c1cccc([N+](=O)[O-])c1)c1ccc2cccnc2c1O (stereo not drawn)	none (no result: E coli growth-1, E coli growth-2, AddAB inh)
CCN1/C(=C\c2ccc3cc(C)ccc3[n+]2CC)Sc2cc(C)c(C)cc21	E coli growth-2 0.21 (no result: E coli growth-1, AddAB inh)
Nc1ncncc1-c1ccc([N+](=O)[O-])cc1	E coli growth-2 0.362
S=C(NCc1ccccc1)NCc1cccc(CNC(=S)NCc2ccccc2)c1	E coli growth-1 10
COc1ccc(CN=C2Nc3ccccc3CS2)cc1	none
O=[N+]([O-])c1cccc2nc3ccccc3c(NCCCn3ccnc3[N+](=O)[O-])c12	phage Ecoli inh 16 (no result: E coli growth-1, E coli growth-2, AddAB inh)
CCN1CCCC1Cn1cnc2c([nH]c3ccc(OC)cc32)c1=O (stereo not drawn)	none
O=[N+]([O-])c1ccc(/C=[N+](\[O-])[C@@H]2CCCC[C@@H]2/[N+]([O-])=C/c2ccc([N+](=O)[O-])o2)o1	none
O=C1C(=O)c2cccnc2-c2ncccc21	phage Ecoli inh 101 (no result: Tat transport, E coli growth-1, E coli growth-2, AddAB inh)
Cc1cn(C2CC(N=[N+]=[N-])C(CO)O2)c(=O)[nH]c1=O (stereo not drawn)	E coli growth-2 0.062 (no result: Tat transport, E coli growth-1, AddAB inh, phage Ecoli inh)
O=C(Nc1ccccc1)Nc1cccc(Cl)c1	E coli growth-2 0.5
c1ccc(Nc2nc(NCC3CCCO3)c3ccccc3n2)cc1 (stereo not drawn)	E coli growth-2 0.47
CC(=O)Oc1ccc(C(=O)Cc2ccccn2)c(O)c1	Tat transport 56
CC1(C)CC(=O)C=C(c2ccc(-c3ccc(S(C)(=O)=O)cc3)cc2)C1=O	none (no result: Tat transport, E coli growth-1, E coli growth-2, AddAB inh)
Cc1ccc2cc(CN(Cc3ccco3)C(=S)NCC3CCCO3)c(=O)[nH]c2c1 (stereo not drawn)	none (no result: phage Ecoli inh)
CC(C)c1ccc2c(c1)CC[C@H]1[C@](C)(CN)CCC[C@]21C	none (no result: E coli growth-1, E coli growth-2, AddAB inh)
[2H]C(CCOS(N)(=O)=O)c1ccc(C(C)(C)C)cc1 (stereo not drawn)	none
COC(=O)c1ccc(NC(=O)Nc2ccc(F)cc2F)cc1	none
Cc1cccc2c1Sc1ccc(Cl)cc1CC2N1CCNCC1 (stereo not drawn)	E coli growth-2 0.39 (no result: Tat transport, phage Ecoli inh)
CCCCCCCCCCCCCCCC(O)C[N+](C)(C)CCO (stereo not drawn)	Tat transport 52 (no result: E coli growth-1, E coli growth-2, AddAB inh)
CCn1cc(C(=O)NC2CCCCC2C)c(=O)c2ccc(C)nc21 (stereo not drawn)	E coli growth-2 0.059
Cc1ccc(C(=O)NC(=S)NCc2ccccc2)cc1	none
CCC1(C)Cc2c(c(=O)n(-c3ccccc3)c3ncnc(N)c23)CO1 (stereo not drawn)	none
Cc1sc2ncnc(N/N=C/c3cccc(O)c3)c2c1C	none (no result: E coli growth-2)
CCN1/C(=C/c2ccc3cc(C)cc(C)c3[n+]2CC)Sc2cc(C)ccc21	E coli growth-2 0.12 (no result: E coli growth-1, AddAB inh)
COc1ccc(N2CCN(c3ccc(N4C(=O)COCC4=O)cc3[N+](=O)[O-])CC2)cc1	none
COc1cc(/C=C/C(=O)/C=C(O)/C=C/c2ccc(O)c(OC)c2)ccc1O	E coli growth-1 10 (no result: E coli growth-2)
COC1C=CO[C@@]2(C)Oc3c(C)c(O)c4c(O)c(c5c(nc6cc(C)ccn65)c4c3C2=O)NC(=O)C(C)=CC=CC(C)C(O)C(C)C(O)C(C)C(OC(C)=O)C1C (stereo partly drawn)	E coli growth-2 0.062 (no result: Tat transport, E coli growth-1, AddAB inh, phage Ecoli inh)
